Values joined by “and” are separate entries in the source; they are usually repeats but may differ in a detail not shown here. Equal entries are not always repeated. Some compounds were tested as several samples or in several runs, with calls that do not always agree. Active and inactive are the calls of the source. The calls were made as follows: active = hit-call score of the fitted dose curve at least 0.9, where 1 is the maximum; inactive = score below 0.9.
Columns and labels:
[1] = ATG_CRE_CIS: Attagene CIS-FACTORIAL HepG2 Assay for human cAMP Responsive Element (CRE) binding protein 3 (AID 2282926); conditions: HepG2 CRE cis-reporter, Attagene multiplexed mRNA; actives raise or lower the signal
In short: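 Endogenous transcription factor activity read via CRE-regulated reporter transcripts in transfected HepG2 cells. After 24 h exposure, RNA was reverse-transcribed, amplified, fluorescently labelled and sized by capillary electrophoresis; gain or loss fitted against DMSO.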

[2] = molecular target: CCAAT/enhancer-binding protein beta (Homo sapiens) (UniProt P17676); assay: ATG_C_EBP_CIS: Attagene CIS-FACTORIAL HepG2 Assay for human CCAAT/Enhancer Binding Protein (C/EBP) beta (AID 2282927); conditions: HepG2 Attagene cis-factorial transcription factor reporter; actives raise or lower the signal
In short: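 Following a 24 h incubation with test chemical, transfected HepG2 cells yielded RNA whose reporter transcripts were quantified by RT-PCR and fluorescent capillary electrophoresis, with DMSO serving as baseline for bidirectional fitting.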

[3] = ATG_CMV_CIS: Attagene CIS-FACTORIAL HepG2 Assay for human CMV (Internal Marker) (AID 2282928); conditions: HepG2 CMV promoter reporter, transcription factor profiling; actives raise or lower the signal;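 also: endpoint acts as a background internal control marker rather than a target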
In short: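 24 h chemical treatment, HepG2 with transient multi-reporter transfection; RNA → oligo(dT) RT → PCR → 6-FAM extension → HpaI digest → CE fluorescence. Bidirectional fit, DMSO negative control.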

[4] = ATG_DR4_LXR_CIS: Attagene CIS-FACTORIAL HepG2 Assay for human Liver X Receptor (LXR), DR4 submotif (AID 2282929); conditions: HepG2 Attagene DR4 cis-reporter, mRNA transcription; actives raise or lower the signal
In short: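 Cells were transfected with multiple reporter transcription units, exposed to chemicals for 24 hours, then lysed for RNA. Reporter mRNA induction was measured by RT-PCR with capillary electrophoresis detection and fitted in both directions relative to DMSO.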

[5] = molecular target: Aryl hydrocarbon receptor (Homo sapiens) (UniProt P35869); assay: ATG_Ahr_CIS: Attagene CIS-FACTORIAL HepG2 Assay for human Aryl Hydrocarbon Receptor (Ahr) (AID 2282930); conditions: HepG2 AhR cis-factorial reporter transcription; actives raise or lower the signal
In short: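 Values derive from bidirectional fitting against DMSO negative control. Underlying signal: cis-element reporter mRNA in transiently transfected HepG2, harvested 24 h post-dose and measured by RT-PCR plus capillary electrophoresis.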

[6] = ATG_AP_1_CIS: Attagene CIS-FACTORIAL HepG2 Assay for human Activator Protein 1 (AP-1) (AID 2282931); conditions: HepG2 Attagene cis-factorial AP-1 reporter mRNA; actives raise or lower the signal
In short: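 Endogenous transcription-factor activity in human HepG2 liver cells is read through a cis-promoter reporter transcript, sampled 24 h after dosing. Detection uses RT-PCR with capillary electrophoresis; values come from bidirectional fitting relative to DMSO.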

[7] = ATG_AP_2_CIS: Attagene CIS-FACTORIAL HepG2 Assay for human Activator Protein 2 (AP-2) (AID 2282932); conditions: HepG2 AP-2 cis-reporter, Attagene transcription factor profiling; actives raise or lower the signal
In short: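 Assay in transfected HepG2 with promoter-regulated reporters, 24 h incubation after dosing. Signal is reporter mRNA fluorescence (RT-PCR, capillary electrophoresis), analysed for both increases and decreases relative to DMSO controls.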

[8] = ATG_BRE_CIS: Attagene CIS-FACTORIAL HepG2 Assay for human Bone Morphogenetic Protein (BMP) Response Element (BRE) (AID 2282933); conditions: HepG2 BMP response element reporter, Attagene transcription factor profiling; actives raise or lower the signal
In short: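 Read-out: reporter mRNA induction quantified by RT-PCR and capillary electrophoresis after 24 h chemical exposure of transfected HepG2 cells. Endogenous factor activity on the BMP response element; gain or loss fitted against DMSO baseline.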

[9] = molecular target: Transcription factor E2F1 (Homo sapiens) (UniProt Q01094); assay: ATG_E2F_CIS: Attagene CIS-FACTORIAL HepG2 Assay for human E2F Transcription Factor 1 (AID 2282935); conditions: HepG2 Attagene cis-reporter, E2F reporter RNA transcripts; actives raise or lower the signal
In short: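 In this cis-factorial format, endogenous factor activity drives transfected reporters in HepG2; transcripts collected at 24 h are quantified by fluorescence after RT-PCR and capillary separation.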

[10] = molecular target: Retinoic acid receptor alpha (Homo sapiens) (UniProt P10276); assay: ATG_DR5_RAR_CIS: Attagene CIS-FACTORIAL HepG2 Assay for human Retinoic Acid Receptor Alpha (RARE), DR5 submotif (AID 2282934); conditions: HepG2 Attagene cis-factorial RARE DR5 reporter, mRNA; actives raise or lower the signal
In short: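 Endpoint fitted in both directions relative to DMSO as negative control. It reflects DR5 cis-element reporter mRNA induction in transiently transfected HepG2 cells, measured 24 h after dosing through RT-PCR and fluorescent capillary electrophoresis.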

Measured: AC50

Chain of Retinoic acid receptor alpha (Homo sapiens) (P10276 whole entry, looked up): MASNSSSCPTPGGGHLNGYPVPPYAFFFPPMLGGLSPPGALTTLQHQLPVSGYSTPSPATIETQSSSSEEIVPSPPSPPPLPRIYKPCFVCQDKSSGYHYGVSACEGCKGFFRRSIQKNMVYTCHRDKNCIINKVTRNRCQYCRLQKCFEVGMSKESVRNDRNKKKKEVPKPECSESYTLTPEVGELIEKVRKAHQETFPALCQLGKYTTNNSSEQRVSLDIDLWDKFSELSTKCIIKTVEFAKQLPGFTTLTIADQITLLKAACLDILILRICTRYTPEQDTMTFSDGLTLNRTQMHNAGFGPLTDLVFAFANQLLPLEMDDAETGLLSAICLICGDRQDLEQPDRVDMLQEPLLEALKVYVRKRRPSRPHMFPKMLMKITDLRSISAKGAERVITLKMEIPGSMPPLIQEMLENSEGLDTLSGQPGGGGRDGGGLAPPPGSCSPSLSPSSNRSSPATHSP
Chain of Aryl hydrocarbon receptor (Homo sapiens) (P35869 whole entry, looked up): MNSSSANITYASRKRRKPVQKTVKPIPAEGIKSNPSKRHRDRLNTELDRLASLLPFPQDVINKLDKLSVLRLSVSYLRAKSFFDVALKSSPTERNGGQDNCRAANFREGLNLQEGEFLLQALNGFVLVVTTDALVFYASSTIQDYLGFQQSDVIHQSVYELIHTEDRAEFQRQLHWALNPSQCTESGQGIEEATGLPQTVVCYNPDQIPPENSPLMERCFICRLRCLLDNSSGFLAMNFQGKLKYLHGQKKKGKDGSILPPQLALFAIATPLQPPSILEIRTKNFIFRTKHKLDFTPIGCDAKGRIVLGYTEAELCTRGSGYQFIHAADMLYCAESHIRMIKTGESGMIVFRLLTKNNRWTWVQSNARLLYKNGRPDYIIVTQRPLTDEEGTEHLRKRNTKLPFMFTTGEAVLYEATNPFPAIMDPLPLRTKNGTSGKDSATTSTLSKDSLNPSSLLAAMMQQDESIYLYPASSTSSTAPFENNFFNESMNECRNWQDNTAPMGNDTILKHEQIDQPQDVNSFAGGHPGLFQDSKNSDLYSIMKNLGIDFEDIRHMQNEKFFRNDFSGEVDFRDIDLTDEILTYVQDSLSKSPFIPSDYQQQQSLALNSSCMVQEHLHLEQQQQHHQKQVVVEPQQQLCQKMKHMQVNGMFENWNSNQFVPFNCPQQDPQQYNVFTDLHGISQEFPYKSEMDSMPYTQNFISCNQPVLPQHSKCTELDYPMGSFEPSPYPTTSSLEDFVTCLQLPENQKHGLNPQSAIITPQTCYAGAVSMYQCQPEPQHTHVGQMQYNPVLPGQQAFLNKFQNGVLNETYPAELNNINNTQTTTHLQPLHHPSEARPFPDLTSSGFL
Chain of Transcription factor E2F1 (Homo sapiens) (Q01094 whole entry, looked up): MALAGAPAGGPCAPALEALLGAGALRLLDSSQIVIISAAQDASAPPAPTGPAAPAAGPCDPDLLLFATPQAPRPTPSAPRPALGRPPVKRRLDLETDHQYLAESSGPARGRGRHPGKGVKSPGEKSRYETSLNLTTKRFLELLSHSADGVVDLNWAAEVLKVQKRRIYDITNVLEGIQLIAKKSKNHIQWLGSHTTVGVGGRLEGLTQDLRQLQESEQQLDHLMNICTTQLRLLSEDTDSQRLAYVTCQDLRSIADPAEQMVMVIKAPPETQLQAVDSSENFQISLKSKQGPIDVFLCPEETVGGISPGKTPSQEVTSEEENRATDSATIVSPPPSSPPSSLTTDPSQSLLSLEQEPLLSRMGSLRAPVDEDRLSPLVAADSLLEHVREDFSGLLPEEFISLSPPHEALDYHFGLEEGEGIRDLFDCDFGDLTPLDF
Chain of CCAAT/enhancer-binding protein beta (Homo sapiens) (P17676 whole entry, looked up): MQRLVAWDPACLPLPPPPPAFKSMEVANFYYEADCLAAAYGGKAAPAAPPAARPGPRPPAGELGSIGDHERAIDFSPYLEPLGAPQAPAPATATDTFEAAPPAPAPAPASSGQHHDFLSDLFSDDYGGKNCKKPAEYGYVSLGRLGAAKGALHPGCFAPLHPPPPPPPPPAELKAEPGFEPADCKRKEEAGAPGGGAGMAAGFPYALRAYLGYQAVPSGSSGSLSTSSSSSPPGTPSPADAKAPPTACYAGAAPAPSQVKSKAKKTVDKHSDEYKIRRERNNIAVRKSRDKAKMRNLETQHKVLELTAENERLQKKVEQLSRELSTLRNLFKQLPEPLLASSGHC

CC(=O)OCC(COC(C)=O)OC(C)=O
not listed: [10]
inactive: all other assays above

O=Cc1ccccc1C=O
not listed: [7]
inactive: all other assays above

Cc1c(C)c2c(c(C)c1O)CCC(C)(COc1ccc(CC3SC(=O)NC3=O)cc1)O2 (stereo not given)
active: [4] 6.81 µM | [6] 9.14 µM
not listed: [10]
inactive: all other assays above

O=C1c2c(O)cccc2Cc2cccc(O)c21
active: [5] 61.7 µM
not listed: [10]
inactive: all other assays above

CN(C)C(=O)NC1(c2ccccc2)CCN(CC[C@@]2(c3ccc(F)c(F)c3)CN(C(=O)c3ccccc3)CCO2)CC1
active: [6] 100 µM
not listed: [10]
inactive: all other assays above

Cc1ccc(C(C)(C)C)c(O)c1
active: [1] 147 µM | [3] 100 µM | [4] 167 µM
not listed: [7] | [10]
inactive: all other assays above

CC(N)=O
active: [5] 29 µM
inactive: [1] | [2] | [3] | [4] | [5] | [6] | [8] | [10] | [9]

Nc1nc(Cl)nc2c1ncn2[C@H]1C[C@H](O)[C@@H](CO)O1
active: [3] 23.7 µM
not listed: [10]
inactive: all other assays above

O=C(NS(=O)(=O)/C=C/c1cccs1)c1ccc(F)cc1Br
not listed: [7]
inactive: all other assays above

CC(C)OC(=O)C(C)(C)Oc1ccc(C(=O)c2ccc(Cl)cc2)cc1
active: [3] 67.9 µM | [4] 61 µM | [6] 74.4 µM | [8] 45.7 µM
not listed: [7]
inactive: all other assays above

CCCCCCC(CCCCCCCCCCC(=O)OCC(COC(C)=O)OC(C)=O)OC(C)=O (stereo not given)
active: [3] 35.6 µM
not listed: [7] | [10]
inactive: all other assays above

CC(C)c1cccc(C(C)C)c1NC(=O)NS(=O)(=O)c1cc(C(C)(C)O)co1
not listed: [5]
inactive: all other assays above

CC(C)NCC(O)c1ccc(O)c(O)c1 (stereo not given)
active: [5] 64.9 µM
not listed: [1] | [10]
inactive: all other assays above

CCCCC(CC)COP(=O)(OCC(CC)CCCC)OCC(CC)CCCC (stereo not given)
active: [5] 68.9 µM
not listed: [7] | [10]
inactive: all other assays above

CSc1ccc(Oc2ccc(S(N)(=O)=O)cc2CN(C)C)cc1C
active: [7] 26.8 µM
not listed: [1] | [10]
inactive: all other assays above

CCCCCCCCCCCCCCOS(=O)(=O)O
not listed: [7] | [10]
inactive: all other assays above

CCN(CC)CCOc1ccc(C(=C(Cl)c2ccccc2)c2ccccc2)cc1
inactive: [2] | [3] | [4] | [5] | [6] | [8] | [10] | [9]
active: [2] 17.4 µM | [3] 7.17 µM | [4] 3.89 µM and 3.11 µM | [5] 9.35 µM

O=C1O[C@H]([C@H](O)CO)C(O)=C1O
not listed: [7] | [10]
inactive: all other assays above

CO[C@@H]1COCC[C@@H]1N[C@@H]1CC[C@@](C(=O)N2CCc3ncc(C(F)(F)F)cc3C2)(C(C)C)C1
not listed: [7] | [10]
inactive: all other assays above

O=[Si]=O
not listed: [5]
inactive: all other assays above

CC(C)c1cccc(C(C)C)c1
not listed: [1]
inactive: all other assays above

From PubChem BioAssay (EPA / NIEHS)
